Rows were chosen to be rich in hits. Some 9.5% of all compounds tested hit in one or more screens of this group.
HPGD inh = inhibitors of human 15-hydroxyprostaglandin dehydrogenase (HPGD); purified HPGD, NADH fluorescence kinetic, PGE2 substrate; Potency, µM, for inactives: at the top dose activity change, negative = inhibition, most hits filed as inhibitors; 150,000 compounds, 4.3% hits; AID 894; active = well fitted inhibition curve with a large enough effect, not every such curve was filed as active; inconclusive = small, poorly fitted or top-dose-only effect, or another doubt; inactive = no such curve, though single readings can be large or run the other way
Target sequence (P15428 whole entry, looked up): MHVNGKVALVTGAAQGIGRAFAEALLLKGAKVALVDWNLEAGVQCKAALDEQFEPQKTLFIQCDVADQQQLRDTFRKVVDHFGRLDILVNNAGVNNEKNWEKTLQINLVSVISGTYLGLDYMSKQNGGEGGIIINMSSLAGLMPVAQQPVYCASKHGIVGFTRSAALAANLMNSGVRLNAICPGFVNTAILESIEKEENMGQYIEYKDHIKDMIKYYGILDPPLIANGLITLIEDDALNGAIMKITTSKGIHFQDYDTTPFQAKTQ
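NADH formation kinetics: reaction with 30 uM PGE2 and 1 mM NAD+ (final), 20 nM enzyme, Tris-HCl pH 8 with Tween 20, after 15 min compound preincubation at room temperature. Fluorescence change, last versus first of five reads.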
Tau ThT inhib = blocks human tau fibril formation measured by thioflavin T; P10636; recombinant tau K18 P301L, heparin-induced fibrillization, ThT fluorescence; Potency, µM (doses to about 57.4 µM), without a hit: top-dose activity, negative = inhibition, actives largely listed as inhibitors; 270,000 compounds, 2.1% hits; AID 1460; also: nearly all actives have a fitted effect of over 55% in size
Target sequence (P10636 561-689 P618L limits assumed): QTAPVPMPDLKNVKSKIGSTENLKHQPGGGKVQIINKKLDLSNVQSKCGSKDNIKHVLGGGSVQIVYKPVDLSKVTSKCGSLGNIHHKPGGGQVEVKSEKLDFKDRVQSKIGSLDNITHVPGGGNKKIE
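Fibril formation assay: tau K18 P301L at 15 uM with trace Alexa 594 label, heparin inducer 20 uM, pH 7 sodium acetate buffer, 37 C for 6 hr; endpoint ThT signal.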
Tau FP inhib = tau fibrillization inhibition (FP) | K18 P301L tau heparin fibrillization, Alexa594 FP, 6 h | Potency, µM (titrated, usually from 57.7 µM), for inactives: at the top dose activity, negative = inhibition, usual class: inhibitors | 280,000 compounds, 0.39% hits | AID 1468; also: nearly all actives have a fitted effect of over 55% in size
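Recombinant K18 P301L […], labeled with Alexa 594 at 0.24 uM over 15 uM unlabeled; heparin inducer 20 uM final; 37 C, 6 hr; FP endpoint.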
ALDH1A1 block = ALDH1A1 (human) enzyme inhibition; Purified ALDH1A1, NADH fluorescence, propionaldehyde substrate; AID 1030; Potency, µM (titrated, usually from 75.3 µM), without a hit: at the top dose activity, negative = inhibition, hits mostly inhibitors; 220,000 compounds, 7.3% hits; active = well fitted inhibition curve with a large enough effect, not every such curve was filed as active; inconclusive = small, poorly fitted or top-dose-only effect, or another doubt; inactive = no such curve, though single readings can be large or run the other way;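 also: plate controls were no enzyme wells and a reference inhibitor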
NPSR antag = blocks cAMP signaling of the human neuropeptide S receptor | CHO-NPSR cells, cAMP TR-FRET, antagonist mode | Potency, µM (doses to about 38.3 µM), inactives show at the highest dose activity change, negative = inhibition, actives largely listed as inhibitors | Q6W5P4 | 220,000 compounds, 1% hits | AID 1461; also: nearly all actives have a fitted effect of over 50% in size
Tau fluor counter = counter-screen for tau fibril formation inhibitors. tau K18 P301L Alexa594 fluorescence, heparin fibrillization. 280,000 compounds, 0.93% hits. Potency, µM (highest dose often 57.7 µM), for inactives: top-dose activity change, negative = decrease. AID 1463; also: nearly all actives have a fitted effect of over 55% in size
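Human tau K18 P301L (15 uM unlabeled, 0.24 uM Alexa 594-labeled) in 100 mM sodium acetate pH 7 with 20 uM heparin, 6 hr at 37 C. ThT 30 uM added, 1 hr ambient; Alexa 594 FP and total fluorescence read at 555/632 nm.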
* hit, by the source's call; ? = inconclusive; / = not tested or not shown; ! = a repeat was not active; [ ] = dose if it differs, or a comment. Unless noted, calls follow the shape of the dose curve; as a rule, active = well fitted curve in the direction sought with a large enough effect; inconclusive = small, poorly fitted or top-dose-only effect, or another doubt; inactive = no such curve, though single readings can be large; an effect the other way counts as inactive or inconclusive. Unless noted, % is scaled to controls: 0 for no effect and ±100 for the full control effect; potency is read from the fitted curve at half-maximal effect.

SMILES	HPGD inh	Tau ThT inhib	Tau FP inhib	ALDH1A1 block	NPSR antag	Tau fluor counter
COc1cc2c3cc1Oc1cc(ccc1O)C[C@@H]1c4c(cc(OC)c(O)c4Oc4ccc(cc4)C[C@H]3[N+](C)(C)CC2)CC[N+]1(C)C	-2%	/	/	2%[13.5 µM]	/	/
CN1C(=O)/C(=C/C=C2/CCCN2C)N(C)C1=S	/	20µM*	?	?	59%	-26%
N#C/C(=C\C1=C(N2CCOCC2)C(=C/c2cccc([N+](=O)[O-])c2)/CC1)C(=O)Nc1ccccc1F	-4%	2.2µM*	?	5%	-13%	8%
O=C(O)c1ccc(N2CC3CC(C2)c2cccc(=O)n2C3)c(NC(=S)Nc2ccc(Cl)cc2Cl)c1 (centres undefined)	/	-14%	-4%	16µM*	14%	0%
CCc1cc2c(-c3ccccc3)cc(=O)oc2cc1OC(=O)c1cccs1	3.2µM*	6%	4%	-1%	-21%	8%
COCC(=O)N(Cc1cc2ccc(C)cc2[nH]c1=O)c1ccc(OC)cc1	-8%	-14%	-1%	-11%	-10%[46.1 µM]	-11%
Cn1c(N)c(C(=O)Nc2ccccc2F)sc1=S	/	?	-7%	?	-6%	-21%
O=C(c1ccco1)N1CCC[C@@]2(CCN(C(c3ccccc3)c3ccccc3)C2)C1	-3%	/	/	?	/	/
O=C(CCS(=O)(=O)Cc1ccccc1F)N1CCc2ccccc2C1	-10%	-9%	-7%	3.5µM*	-4%[46.1 µM]	-1%
Cc1nn(C)cc1/C=C/C(=O)c1ccccc1	-11%	-21%	6%	-13%	-9%[46.1 µM]	0%
O=C(CN1C(=O)NC2(CCCCCCC2)C1=O)NCc1ccc2c(c1)OCO2	32µM*	-6%	-4%	-1%	-3%[46.1 µM]	-6%
O=C(Nc1cccc(C(F)(F)F)c1)c1cccnc1NCCc1ccccc1	?	1%	14µM*	?	?	?
Cc1cc2c(c(SCC#N)n1)C(=O)OC2	/	4%	2%	-2%	8%	6%
Cc1ccc(C(=O)NNC(=O)CCN2C(=O)C3CCCCC3C2=O)cc1 (centres undefined)	-5%	-1%	6%	1%	14%	4%
COc1ccccc1NC(=O)c1nn(C)c2c1CS(=O)(=O)c1ccccc1-2	/	-1%	6%	/	/	5%
Cn1nc(SCC(=O)O)sc1=S	14µM*	3%	7%	3%	3%[46.1 µM]	5%
Cc1ccc(NC(=O)c2sc3nc4c(c(-c5ccco5)c3c2N)CCC4)cc1	-24%	4%	2%	4.5µM*	?	-1%
COc1ccc2c(c1)C(=O)[C@@H](OC(=O)NS(=O)(=O)c1ccc(F)cc1)[C@H](c1ccc(OC)c(Br)c1)O2	-20%	-14%	-6%	-14%	/	-8%
c1ccc2c(Cc3c[nH]c4ccccc34)c[nH]c2c1	-8%	?	?	-2%	/	16µM*![quencher]
COc1ccc(C(=O)N2CCC3(CCCN(Cc4ccccc4)C3)CC2)cc1	-8%	/	/	-5%	/	/
O=C(C[n+]1ccc(C(=O)N/N=C/c2ccc(Cl)cc2Cl)cc1)c1ccccc1	-10%	16µM*	10%	?	-6%[46.1 µM]	?
Oc1ccc(-c2nc3ccccc3s2)cc1	/	-16%	-6%	?	-8%	?
O=C(Nc1ccccc1-c1nc2ccccc2s1)c1ccc(F)cc1	/	-11%	-4%	/	/	-14%
CCNC(=O)c1c(NC(=O)C2COc3ccccc3O2)sc2c1CCCC2 (centres undefined)	-4%	0%	-6%	7%	-9%[46.1 µM]	-1%
O=C(O)c1cc(N=Nc2ccc([N+](=O)[O-])cc2)ccc1O	-3%	/	/	22µM*!	/	/
COc1ccc(N2C(=O)C(CC(=O)Nc3ccc(F)cc3)N(Cc3ccc4c(c3)OCO4)C2=O)cc1 (centres undefined)	/	0%	-10%	/	/	-23%
Cc1ccc(C(=O)Nc2cc(-c3nc4ncccc4o3)ccc2C)c(C)c1	/	?	?	/	/	-17%

Screening results: PubChem, National Center for Advancing Translational Sciences (NCATS)
